Inconclusive results are not listed. Active and inactive are the calls of the source. Unless noted, the call rests on the fitted dose curve; in most records, active means well fitted curve in the direction sought with a large enough effect in the repeat runs; inconclusive means weak or mixed curves; inactive means no such curve, though single readings can be large; an effect the other way counts as inactive or inconclusive.
Tests used:
[1] = target: Peroxisome proliferator-activated receptor delta (Homo sapiens) (UniProt Q03181); assay: qHTS assay to identify small molecule agonists of the peroxisome proliferator-activated receptor delta (PPARd) signaling pathway (AID 743212; calls by dose curve)
Outline: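 A PPARd-bla HEK293H line with beta-lactamase under an Upstream Activator Sequence is treated with compounds at 37 C. Substrate loading for 2 h at room temperature precedes the fluorescence measurement.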

[2] = qHTS assay to identify small molecule antagonists of the peroxisome proliferator-activated receptor delta (PPARd) signaling pathway - cell viability counter screen (AID 743213); further: nearly all actives have a fitted effect of over 50% in size
Outline: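 CellTiter-Glo was added to PPARd-bla HEK293H wells following 17 h compound treatment in the presence of 300 nM L165041. Luminescence was recorded after 30 min at room temperature.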

[3] = target: Peroxisome proliferator-activated receptor delta (Homo sapiens) (UniProt Q03181); assay: qHTS assay to identify small molecule antagonists of the peroxisome proliferator-activated receptor delta (PPARd) signaling pathway (AID 743215; active means well fitted inhibition curve with a large enough effect in the signal ratio in the repeat runs, not every such curve was filed as active; the % refers to the signal ratio;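 further: cells stimulated with agonist L165041 at 300 nM final during compound exposure; series mostly up to about 62 µM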)
Outline: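 Read-out is beta-lactamase FRET fluorescence, measured 2 h after substrate addition at room temperature. Beforehand, UAS-bla HEK293H cells carrying the PPARd reporter were exposed to compounds with L165041 at 300 nM final for 17 h at 37 C.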

[4] = qHTS assay to identify small molecule agonists of the farnesoid-X-receptor (FXR) signaling pathway - cell viability counter screen (AID 743218); further: nearly all actives have a fitted effect of over 45% in size
Outline: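 HEK 293T FXR-bla cells; 5 h pre-incubation, 16 h compound exposure at 37 C; LiveBLAzer substrate 2 h RT, then CellTiter-Glo 30 min RT, luminescence.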

[5] = qHTS assay to identify small molecule antagonists of the farnesoid-X-receptor (FXR) signaling pathway - cell viability counter screen (AID 743221; active means well fitted cell-killing curve with a large enough effect in the repeat runs, not every such curve was filed as active; further: nearly all actives have a fitted effect of over 50% in size)
Outline: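 Cytotoxicity counter screen run in the FXR-bla reporter wells: HEK 293T cells exposed to compound with 50 uM (final) chenodeoxycholic acid for 16 h, 37 C, then viability measured by CellTiter-Glo luminescence after 30 min, room temperature.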

[6] = target: Vitamin D3 receptor (Homo sapiens) (UniProt P11473); assay: qHTS assay to identify small molecule antagonists of the vitamin D receptor (VDR) signaling pathway (AID 743223; active means well fitted inhibition curve with a large enough effect in the signal ratio in the repeat runs, not every such curve was filed as active; the % refers to the signal ratio)
Outline: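 Antagonist mode: compound added to VDR-bla cells alongside agonist 1alpha,25-dihydroxyvitamin D3 (3 nM final), incubation 16 h at 37C. Read-out is LiveBLAzer FRET fluorescence, 2 h at room temperature.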

[7] = qHTS assay to identify small molecule agonists of the vitamin D receptor (VDR) signaling pathway - cell viability counter screen (AID 743224); further: series mostly up to about 63 µM; nearly all actives have a fitted effect of over 50% in size
Outline: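 Luminescence from CellTiter-Glo, read after 30 min at room temperature, reports viability of VDR-bla cells treated with compounds for 16 h at 37C in the wells used for the beta-lactamase FRET read.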

[8] = qHTS assay to identify small molecule antagonists of the vitamin D receptor (VDR) signaling pathway - cell viability counter screen (AID 743225); further: nearly all actives have a fitted effect of over 50% in size
Outline: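 Cytotoxicity counter screen read by CellTiter-Glo luminescence (30 min, room temperature) in the same wells as the VDR-bla antagonist readout. HEK 293T VDR-UAS-bla cells had 16 h at 37C with compound and 3 nM (final) 1-alpha,25-dihydroxyvitamin D3, then 2 h with FRET substrate.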

[9] = qHTS assay to identify small molecule agonists of the endoplasmic reticulum stress response signaling pathway (AID 1159516; active means well fitted activation curve with a large enough effect in the signal ratio in the repeat runs, not every such curve was filed as active; the % refers to the signal ratio)
Outline: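 Read-out is beta-lactamase cleavage of a FRET substrate (405 nm excitation; 460 and 530 nm emissions) in ESRE-bla HeLa cells after a 5 hr compound exposure at 37 C. Substrate incubation ran 2 hr at room temperature.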

[10] = qHTS assay to identify small molecule agonists of the endoplasmic reticulum stress response signaling pathway - cell viability counter screen (AID 1159517; calls by dose curve)
Outline: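 CellTiter-Glo was added to wells already read for beta-lactamase FRET, and luminescence was recorded 30 min later. Cells: ESRE-bla HeLa, 1,500 per well, compound exposure 5 hr at 37 C.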

[11] = qHTS assay to identify small molecule antagonists of the retinoid-related orphan receptor gamma (ROR-gamma) signaling pathway - cell viability counter screen (AID 1159520); further: nearly all actives have a fitted effect of over 50% in size
Outline: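 Tet-on ROR gamma CHO cells (1,000/well) were plated 4 hr, given compounds in DMSO for 2 hr at 37 C, then induced with 1 uM final doxycycline for 16 hr. Viability was read as ATP by CellTiter-Glo luminescence after 30 min.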

[12] = target: Nuclear receptor ROR-gamma (Homo sapiens) (UniProt P51449); assay: qHTS assay to identify small molecule antagonists of the retinoid-related orphan receptor gamma (ROR-gamma) signaling pathway (AID 1159521)
Outline: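 Antagonist read-out: drop in luminescence (ONE-Glo) from an RORE-LUC reporter in CHO cells with doxycycline-inducible ROR-gamma; 2 hr compound pretreatment, 1 uM doxycycline, 16 hr incubation at 37 C.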

[13] = qHTS assay to identify small molecule agonists of the AP-1 signaling pathway - cell viability counter screen (AID 1159525; calls by dose curve; further: nearly all actives have a fitted effect of over 55% in size)
Outline: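 ME-180 AP-1-bla, 2500 cells/well, Opti-MEM + 0.5% dialyzed FBS; overnight 37 °C; cpd 15-pt titration, 5 h 37 °C; CellTiter-Glo 30 min RT; luminescence read; normalised to TOAB and DMSO controls.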

[14] = qHTS assay to identify small molecule agonists of the AP-1 signaling pathway (AID 1159526; calls by dose curve)
[15] = target: Retinoic acid receptor RXR-alpha (Homo sapiens) (UniProt P19793); assay: qHTS assay to identify small molecule agonists of the RXR signaling pathway (AID 1159527; calls by dose curve; further: nearly all actives have a fitted effect of over 35% in size)
Outline: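 Agonist-mode beta-lactamase reporter assay: HEK 293T RXR-alpha-UAS-bla cells treated 16 hr at 37 C with compounds, 9-cis retinoic acid as positive control. LiveBLAzer FRET substrate, 405 nm excitation, 460/530 nm emission.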

[16] = qHTS assay to identify small molecule agonists of the peroxisome proliferator-activated receptor delta (PPARd) signaling pathway - cell viability counter screen (AID 743211); further: nearly all actives have a fitted effect of over 55% in size
Outline: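 Viability was measured as CellTiter-Glo luminescence (30 min, room temperature) in the same wells as the beta-lactamase readout. GeneBLAzer PPARd UAS-bla HEK293H cells received compound after 5 h plating and were incubated 17 h at 37 C.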

[17] = target: Bile acid receptor (Homo sapiens) (UniProt Q96RI1); assay: qHTS assay to identify small molecule antagonists of the farnesoid-X-receptor (FXR) signaling pathway (AID 743217; active means well fitted inhibition curve with a large enough effect in the signal ratio in the repeat runs, not every such curve was filed as active; the % refers to the signal ratio)
Outline: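 HEK 293T FXR-UAS-bla, 5000 cells/well; compound + CDCA 50 uM final; 16 h, 37 °C; B/G FRET substrate 2 h RT; fluorescence.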

[18] = target: Vitamin D3 receptor (Homo sapiens) (UniProt P11473); assay: qHTS assay to identify small molecule agonists of the vitamin D receptor (VDR) signaling pathway (AID 743222; calls by dose curve)
Outline: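 VDR-bla cells, 2,000/well; 4 h preincubation 37C; cpd (DMSO) 16 h; LiveBLAzer B/G substrate 2 h RT; fluorescence intensity read.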

Measured: Potency

Sequence of Vitamin D3 receptor (Homo sapiens) (P11473 whole entry, looked up): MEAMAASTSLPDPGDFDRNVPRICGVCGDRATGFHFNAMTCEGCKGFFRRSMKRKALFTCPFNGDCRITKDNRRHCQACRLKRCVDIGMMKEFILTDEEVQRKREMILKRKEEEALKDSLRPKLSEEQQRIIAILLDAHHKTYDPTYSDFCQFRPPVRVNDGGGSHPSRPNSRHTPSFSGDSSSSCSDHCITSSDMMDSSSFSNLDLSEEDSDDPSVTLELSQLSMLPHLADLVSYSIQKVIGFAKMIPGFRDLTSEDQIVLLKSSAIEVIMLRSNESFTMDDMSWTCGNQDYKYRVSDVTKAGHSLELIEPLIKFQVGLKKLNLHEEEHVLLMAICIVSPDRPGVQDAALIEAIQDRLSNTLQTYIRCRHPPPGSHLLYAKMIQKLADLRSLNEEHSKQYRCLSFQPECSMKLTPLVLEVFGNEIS
Sequence of Peroxisome proliferator-activated receptor delta (Homo sapiens) (Q03181 whole entry, looked up): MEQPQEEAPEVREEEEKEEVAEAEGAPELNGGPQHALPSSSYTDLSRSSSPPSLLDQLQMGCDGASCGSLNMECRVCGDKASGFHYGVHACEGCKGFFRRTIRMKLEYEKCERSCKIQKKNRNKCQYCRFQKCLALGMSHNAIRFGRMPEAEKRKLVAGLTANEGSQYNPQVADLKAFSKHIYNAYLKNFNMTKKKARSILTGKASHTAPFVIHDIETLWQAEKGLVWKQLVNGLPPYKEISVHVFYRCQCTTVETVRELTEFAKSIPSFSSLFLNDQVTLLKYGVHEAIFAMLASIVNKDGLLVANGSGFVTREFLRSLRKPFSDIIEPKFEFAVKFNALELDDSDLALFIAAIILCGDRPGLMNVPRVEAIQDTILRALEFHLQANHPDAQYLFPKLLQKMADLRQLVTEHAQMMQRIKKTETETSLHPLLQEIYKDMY
Sequence of Retinoic acid receptor RXR-alpha (Homo sapiens) (P19793 whole entry, looked up): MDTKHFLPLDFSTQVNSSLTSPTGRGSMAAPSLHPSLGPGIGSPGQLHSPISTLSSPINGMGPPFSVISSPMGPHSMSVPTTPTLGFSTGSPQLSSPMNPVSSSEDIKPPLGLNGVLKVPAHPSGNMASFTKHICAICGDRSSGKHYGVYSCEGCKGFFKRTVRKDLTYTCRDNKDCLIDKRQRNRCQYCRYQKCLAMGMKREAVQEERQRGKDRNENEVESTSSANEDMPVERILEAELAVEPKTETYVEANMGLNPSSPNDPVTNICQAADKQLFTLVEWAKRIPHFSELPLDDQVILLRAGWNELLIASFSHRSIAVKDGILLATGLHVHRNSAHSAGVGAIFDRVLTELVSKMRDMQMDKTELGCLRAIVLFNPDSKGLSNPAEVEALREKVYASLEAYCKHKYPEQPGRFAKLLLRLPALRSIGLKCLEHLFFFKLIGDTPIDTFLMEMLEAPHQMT
Sequence of Bile acid receptor (Homo sapiens) (Q96RI1 whole entry, looked up): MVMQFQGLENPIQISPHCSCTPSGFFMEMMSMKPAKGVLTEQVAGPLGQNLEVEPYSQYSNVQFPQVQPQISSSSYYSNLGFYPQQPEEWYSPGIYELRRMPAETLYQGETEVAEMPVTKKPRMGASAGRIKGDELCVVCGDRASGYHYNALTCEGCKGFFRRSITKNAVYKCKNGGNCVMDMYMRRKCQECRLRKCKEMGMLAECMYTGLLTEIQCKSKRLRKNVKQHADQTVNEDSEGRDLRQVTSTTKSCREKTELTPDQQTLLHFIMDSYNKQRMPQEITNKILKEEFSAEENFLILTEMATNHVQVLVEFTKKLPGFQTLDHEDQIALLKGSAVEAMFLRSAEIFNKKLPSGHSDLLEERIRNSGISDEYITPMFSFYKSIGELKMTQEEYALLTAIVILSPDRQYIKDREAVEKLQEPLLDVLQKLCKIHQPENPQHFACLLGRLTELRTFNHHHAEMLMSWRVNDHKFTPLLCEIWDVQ

CC[N+]1(C)CCCC(OC(=O)C(O)(c2ccccc2)c2ccccc2)C1 (centres undefined)
not listed: [15] | [16] | [17] | [18]
inactive: all other assays above

CCC1(CC)C(=O)NC(=O)NC1=O
not listed: [8] | [16] | [17] | [18]
inactive: all other assays above

CCCCC#N
not listed: [6] | [15] | [17] | [18]
inactive: all other assays above

CCOP(=S)(S)OCC
not listed: [1] | [8] | [15] | [18]
inactive: all other assays above

C=CC(C)(CCC=C(C)C)OC(=O)c1ccccc1N (centres undefined)
not listed: [1] | [3] | [12] | [17]
inactive: all other assays above

NP(N)(=O)NC(=O)c1ccc(F)cc1
not listed: [6] | [8] | [15] | [17]
inactive: all other assays above

C[N+](C)(C)CCOC(=O)C(O)(c1ccccc1)c1ccccc1
not listed: [2] | [4] | [17]
inactive: all other assays above

NC(=O)CF
inactive: [2] | [5] | [18] | [9] | [10] | [11] | [12] | [13] | [14] | [15]

Source: PubChem BioAssay (Tox21)
